# Bioassay records (PubChem BioAssay)
# 12-LOX inh = blocks human arachidonate 12S-lipoxygenase | P18054 | purified 12hLO, xylenol orange hydroperoxide absorbance | Potency, µM (doses to about 108 µM), for inactives: top-dose activity change, negative = inhibition, hits mostly inhibitors | hit rate 1.1% among 580,000
#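 Hydroperoxide product was detected by ferrous iron/xylenol orange as the 573 to 405 nm absorbance ratio. Arachidonic acid at 40 uM (final) was turned over for 30 min at room temperature by 150 nM human 12hLO, pH 7.0 Hepes buffer, after 15 min compound preincubation.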
# VDR inhibitor = vitamin D3 receptor (human) inhibition; P11473; VDR-SRC2-3 peptide fluorescence polarization, 2 h; hit rate 0.93% among 400,000; AID 504847; Potency, µM, for the others: max response, negative = inhibition, usual class: inhibitors
#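 Measured by FP: displacement of SRC2-3 coactivator peptide from VDR by library compounds, following a two-hour ambient incubation.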
# GCN5L2 inh = GCN5L2 (KAT2A) acetyltransferase inhibition; GCN5L2 HAT assay, ThioGlo1 CoA-SH fluorescence; hit rate 0.21% among 390,000; Q92830; Potency, µM (top dose mostly 58.9 µM), inactives show top-dose activity change, negative = inhibition, most hits filed as inhibitors
# Target sequence (Q92830 whole entry, looked up): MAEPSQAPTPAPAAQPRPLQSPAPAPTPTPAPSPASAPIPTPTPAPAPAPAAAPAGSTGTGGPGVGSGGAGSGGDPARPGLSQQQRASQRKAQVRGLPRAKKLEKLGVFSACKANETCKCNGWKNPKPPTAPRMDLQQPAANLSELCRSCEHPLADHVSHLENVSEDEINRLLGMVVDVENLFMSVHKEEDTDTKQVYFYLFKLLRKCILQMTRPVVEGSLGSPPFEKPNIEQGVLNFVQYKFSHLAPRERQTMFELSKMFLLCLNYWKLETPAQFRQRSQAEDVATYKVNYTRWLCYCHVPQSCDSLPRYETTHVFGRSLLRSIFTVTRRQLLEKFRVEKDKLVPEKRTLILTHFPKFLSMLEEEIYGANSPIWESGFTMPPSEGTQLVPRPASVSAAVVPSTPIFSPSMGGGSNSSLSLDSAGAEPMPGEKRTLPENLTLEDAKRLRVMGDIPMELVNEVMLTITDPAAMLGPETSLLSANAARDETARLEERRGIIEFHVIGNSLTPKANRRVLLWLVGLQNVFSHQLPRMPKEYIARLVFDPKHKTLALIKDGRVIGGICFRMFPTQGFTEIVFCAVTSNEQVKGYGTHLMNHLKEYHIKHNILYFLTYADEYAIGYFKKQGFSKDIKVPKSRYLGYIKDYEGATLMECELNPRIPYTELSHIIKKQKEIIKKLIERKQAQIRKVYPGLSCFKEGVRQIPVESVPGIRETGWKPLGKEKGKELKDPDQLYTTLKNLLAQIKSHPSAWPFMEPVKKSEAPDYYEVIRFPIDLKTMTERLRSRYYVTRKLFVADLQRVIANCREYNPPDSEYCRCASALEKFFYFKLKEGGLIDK
#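 GCN5L2 (20 nM) in 50mM HEPES pH 7.5, 0.1mM EDTA, 0.01% Tween-20 preincubated 15 min with compounds at room temperature. Reaction started with H3(1-25) 75uM, acetyl-CoA 70uM, ThioGlo1 50uM; CoA-thiol fluorescence (Ex340/Em540) read at 0 and 20 min.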
# PLK1 PBD block = PLK1 (human) polo-box domain binding inhibition; Plk1 PBD binding of FITC phosphopeptide, fluorescence polarization; P53350; Potency, µM, inactives show max response, negative = inhibition, actives largely listed as inhibitors; AID 720504; hit rate 2.8% among 360,000; also: series mostly up to about 57 µM; nearly all actives have a fitted effect of over 65% in size
# The depositor's hits bear a star; ? = inconclusive; · = not tested or not shown; ! = not confirmed by another sample; [ ] = dose if it differs, or a comment. Sampled rows, rich in hits. Any-hit rate of the full collection: about 3%. Calls follow the shape of the dose curve; as a rule, active = well fitted curve in the direction sought with a large enough effect; inconclusive = small, poorly fitted or top-dose-only effect, or another doubt; inactive = no such curve, though single readings can be large; an effect the other way counts as inactive or inconclusive. % is scaled to controls: 0 for no effect and ±100 for the full control effect; potency is read from the fitted curve at half-maximal effect.
SMILES,12-LOX inh,VDR inhibitor,GCN5L2 inh,PLK1 PBD block
Cc1ccccc1NC(=O)CSc1nnc(-c2ccco2)n1N,?,?,-3.8%,18.9µM*
Cc1ccc(S(=O)(=O)Nc2ccc3c(c2)CCC3)cc1C,-5.6%,-3.4%,-5.8%,-2.3%
COc1ccc(NC(=S)NC(=O)c2ccc3c(c2)OCCO3)cc1,7.08µM*,-27.2%,-4.2%,-17.8%
CCCCC/C=C\C/C=C\C/C=C\C/C=C\CCCC(=O)C(F)(F)F,·,28.2µM*,-18.5%,·
O=C(Cc1ccccc1)N1CCCC(c2nn(-c3ccc(Cl)cc3)c(=O)[nH]2)C1 (stereo not given),31.6µM*,·,·,·
CCOC(=O)/C(C#N)=C1\CC2CCC1(C)C2(C)C (stereo not given),0.0%,79.4µM*,-16.3%,5.97µM*
Cc1ccc(F)cc1NC(=O)Cc1nc(-c2cccs2)oc1C,7.9%,·,·,·
O=C(c1ccccc1)N1CCN(Cc2nnnn2C2CC2)CC1,8.2%,·,·,·
N#Cc1ncc(Cc2ccccc2)nc1C#N,-4.1%,79.4µM*,-17.2%,-7.3%
Cc1ccc(N=Nc2c(C)[nH]n(-c3ccccc3)c2=O)c(C)c1,3.1%,?,5.2%,8.44µM*
C/C(=N\NC(=S)NCc1ccccc1)c1ccc(C#N)cc1,-7.8%,-3.4%,-0.4%,7.9%
Cc1ccc(/C(COc2ccc3c(C)c(Cc4ccccc4)c(=O)oc3c2C)=N/O)cc1,-6.6%,·,·,·
N#Cc1nc(-c2ccccc2F)oc1NCc1ccccc1Cl,-28.2%,·,·,·
Nc1nc(N)c2[nH]c(=S)[nH]c2n1,?,-15.1%,·,23.8µM*
CCOC(=O)c1cn2ccc(C)cc2n1,0.0%,-15.1%,-5.7%,26.7µM*
O=C(Cc1noc(C(=O)NC2CCCCC2)n1)Nc1cccc2ncccc12,10.6%,·,·,·
COc1ccc(C(=O)/C=C/c2ccc(OCc3ccccc3)cc2)cc1CSCC(=O)O,0.0%,?,-3.6%,23.8µM*
Fc1ccc(Nc2ncncc2-c2ccoc2)cc1,39.8µM*,31.6µM*,-12.7%,·
CN(C)c1ccc(C=c2c3cc([N+](=O)[O-])ccc3n3c2cc(-c2ccccc2)[n+]3C)cc1,7.94µM*,?,·,2.67µM*
O=C(NN=C(Cc1ccccc1)Cc1ccccc1)c1ccccc1O,19.4%,2.5%,-3.4%,6.5%
S=C(Nc1ccc(Nc2ccccc2)cc1)NC1CCCCCC1,44.7µM*,7.6%,-1.8%,?
CN(C)S(=O)(=O)c1cccc(NC(=S)N/N=C/c2ccc(O)c(O)c2O)c1,?,89.1µM*,-19.8%,5.97µM*
Brc1ccc(-c2noc(C34CC5CC(CC(C5)C3)C4)n2)cc1,44.4%,·,·,·
COc1ccccc1NC(=O)CSc1nnc(CCC(=O)Nc2ccccc2F)n1C,-3.3%,-12.1%,35.5µM*,-4.0%
CNC(=O)C1(N2CCC[C@H]2C(=O)NCCOC)CCOCC1,10µM*,·,·,·
SMILES,12-LOX inh,VDR inhibitor,GCN5L2 inh,PLK1 PBD block
S=C1NC2=C(CCC/C2=C\c2ccc(Cl)cc2)C(c2ccc(Cl)cc2)N1 (stereo not given),25.1µM*,?,-0.7%,?
Cc1nc(-c2cccc(N3CC(C(=O)NCc4ccccc4C)CC3=O)c2)no1 (stereo not given),29.3%,·,·,·
Nc1ccccc1C(=O)NCc1ccccc1,-32.0%,?,-4.3%[0.501 µM],3.77µM*
CCc1ccc(NCc2cc(=O)n3[nH]c(-c4ccccc4)nc3n2)cc1,8.91µM*,·,·,·
CCc1ccc(/C=C2\SC(=S)N(CCCC(=O)Nc3ccccn3)C2=O)cc1,73.7%,14.0%,-6.9%,16.4%
Cc1ccc(OCc2cc(=O)n3oc(C)cc3n2)c(NC(=O)COc2cccc(C(F)(F)F)c2)c1,-3.2%,·,·,·
CCCCNC(=S)NCC(c1ccccc1)c1c[nH]c2ccccc12 (stereo not given),44.7µM*,-0.6%,-11.6%,0.1%
O=[N+]([O-])c1ccc(Cl)c(CN2CCC(O)CC2)c1,-12.3%,?,-4.6%,-10.5%
Cc1cccc(Cn2nc(-c3ccc(C)c(S(=O)(=O)N4CCCC4)c3)ccc2=O)c1,-25.9%,·,·,·
Cc1ccc(-n2nc(C)c(C(=O)O)n2)c(C)c1,1.3%,-6.4%,-11.4%,-18.4%
Cc1ccc(/C=C2\S/C(=N/S(=O)(=O)c3cccs3)NC2=O)cc1,28.2µM*,-24.8%,-0.8%,18.9µM*
O=C(NCCCN1CCCC1=O)c1ccc2c(=O)n(Cc3ccco3)c(=S)[nH]c2c1,-26.4%,-4.5%,-6.6%,4.74µM*
O=C1Nc2ccccc2CC12CCN(Cc1cccc3ccccc13)C2 (stereo not given),100µM*,·,·,·
Cn1nc(C(=O)NC2CCN(c3cc(-c4cccs4)[nH]n3)C2)c2ccccc21 (stereo not given),29.1%,·,·,·
CCCCCOC(=O)c1[nH]c2c(c1C)C(=O)CC(c1ccco1)C2 (stereo not given),·,79.4µM*,-12.3%,23.8µM*
CN(C)CCNC(=O)COc1ccc(Cl)cc1Cl,1.3%,-4.2%,0.3%,1.0%
Cc1ccccc1NC(=S)NCCSc1ccc(Cl)cc1,44.7µM*,-3.8%,-14.8%,-6.6%
O=C1c2ccccc2CC1Sc1nnc(-c2ccccn2)o1 (stereo not given),1.0%,?,-5.8%,23.8µM*
COc1cc(C(=O)Nc2ccc(Br)cc2C(=O)c2cc(OC)c(OC)c(OC)c2)cc(OC)c1OC,20.6%,6.7%,2.4%,-9.7%
CCc1ccc(OC(=O)c2ccc(OC)c(I)c2)c(Br)c1,15.8%,·,·,·
Clc1ccc(-c2cn3cc(Br)ccc3n2)cc1,-28.0%,·,·,·
CCN(CC)c1cc(CCC(=O)N2CCC(C)CC2)ccn1,44.4%,·,·,·
O=C(COc1ccc(Cl)cc1Cl)OCC(=O)N1CCCc2ccccc21,-15.4%,13.4%,-9.6%,-0.1%
CCCCCCCCCCOC(=O)C[N+](C)(C)Cc1ccccc1,44.7µM*,·,·,·
CCS(=O)c1ccccc1C(=O)NCc1ccc(C)cc1 (stereo not given),17.8µM*,·,·,·
SMILES,12-LOX inh,VDR inhibitor,GCN5L2 inh,PLK1 PBD block
COc1ccc2nc([C@H]3CCN(CC(C)C)C3)[nH]c2c1,35.7%[176 µM],·,·,·
O=C(Cc1csc(-c2cccs2)n1)Oc1ccc(Cl)c2ccccc12,1.7%,·,·,·
Cc1nc2scc(C)n2c(=O)c1S(=O)(=O)Nc1ccc(N2CCOCC2)c(Cl)c1,?,-24.1%,-0.8%,26.7µM*
CCCCCCCC1CC(/C(C)=N/NC(N)=O)OC1=O (stereo not given),-8.9%,44.7µM*,-4.0%,11.9µM*
CCCNC(=O)c1ccc(OC)c(S(=O)(=O)NCC)c1,13.4%,·,·,·
COC(=O)CCC/C=C1/SCC(NC(=O)c2ccccc2)C1=O (stereo not given),-23.5%,89.1µM*,?,?
Cc1ccc2nc(NC(=O)c3nn(C(C)C)c(=O)c4ccccc34)sc2c1,4.0%,·,·,·
